Data reported in PubChem BioAssay (NCATS).
“And” between values parts separate entries of the source, which are not always exact repeats. Equal values may be shown once. Records with an inconclusive call do not appear. The source made the active and inactive calls. The call rests on the fitted dose curve; in most records, active means well fitted inhibition curve with a large enough effect; inconclusive means small, poorly fitted or top-dose-only effect; inactive means flat fitted curve, though single readings scatter.

Assays:
NIH3T3 [1] = assay: Cytotoxic Profiling of Annotated Libraries Using Quantitative High-Throughput Screening (AID 1296008); conditions: Five cell lines viability, CellTiter-Glo ATP luminescence, 48-72 h; max response: active compounds read low
How it was run: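 Cytotoxicity was measured as CellTiter-Glo ATP luminescence, read after 10 min at room temperature. Compound treatment of the cells lasted 48 or 72 hr at 37 degrees Celsius in a qHTS format.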

HACAT = assay: qHTS assay to identify novel small-molecules to repurpose for Merkel cell carcinoma treatment (AID 1296009); conditions: MCC and control cell lines, CellTiter-Glo viability, 72 h; at 44.8 µM (top of the series) unless noted
How it was run: (§1)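 After compound transfer in DMSO, plates were kept 72 hr at 37 degree celsius. Luminescent ATP signal from CellTiter-Glo served as viability measure, normalized against DMSO and no-cell controls.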

MCC-13 = assay: as above; conditions: MCC and control cell lines, CellTiter-Glo viability, 72 h; series mostly up to 46 µM
How it was run: as §1

MCC-26 = assay: as above; conditions: MCC and control cell lines, CellTiter-Glo viability, 72 h; series mostly up to 46 µM
How it was run: as §1

MKL-1 = assay: as above; conditions: MCC and control cell lines, CellTiter-Glo viability, 72 h; series mostly up to 46 µM
How it was run: as §1

MKL-2 = assay: as above; conditions: MCC and control cell lines, CellTiter-Glo viability, 72 h; series mostly up to 46 µM
How it was run: as §1

UISO = assay: as above; conditions: MCC and control cell lines, CellTiter-Glo viability, 72 h; series mostly up to 46 µM
How it was run: as §1

WaGa = assay: as above; conditions: MCC and control cell lines, CellTiter-Glo viability, 72 h; series mostly up to 46 µM
How it was run: as §1

NIH3T3 [2] = assay: as above; conditions: MCC and control cell lines, CellTiter-Glo viability, 72 h; at 44.8 µM (top of the series) unless noted
How it was run: as §1
Further: nearly all actives have a fitted effect of over 60% in size.
On the % scale 0 is the no-effect control and ±100 the full control effect.

CN1CC(=O)N2[C@H](c3ccc4c(c3)OCO4)c3[nH]c4ccccc4c3C[C@@H]2C1=O
inactive: max response (NIH3T3 [1]) 3.47% | outcome (HACAT) | Potency (MCC-13) | Potency (MCC-26) | Potency (MKL-1) | Potency (MKL-2) | Potency (UISO) | Potency (WaGa)

Nc1ccc([N+](=O)[O-])c(C(F)(F)F)c1
inactive: max response (NIH3T3 [1]) 0.447% | outcome (HACAT) | Potency (MCC-13) | Potency (MCC-26) | Potency (MKL-1) | Potency (MKL-2) | Potency (UISO) | Potency (WaGa)

O=C(Oc1ccccc1)c1cccc(C(=O)Oc2ccccc2)c1
inactive: max response (NIH3T3 [1]) -5.12% | outcome (HACAT) inactive [at 92 µM] | Potency (MCC-13) | Potency (MCC-26) | Potency (MKL-1) | Potency (MKL-2) | Potency (UISO) | Potency (WaGa)

COc1ccc2c(c1)CCCC2=O
inactive: outcome (NIH3T3 [1]) | outcome (HACAT) | Potency (MCC-13) | Potency (MCC-26) | Potency (MKL-1) | Potency (MKL-2) | outcome (NIH3T3 [2]) | Potency (UISO) | Potency (WaGa)

Cc1onc(-c2ccccc2)c1C(=O)Cl
inactive: max response (NIH3T3 [1]) 4.1% | outcome (HACAT) | Potency (MCC-13) | Potency (MCC-26) | Potency (MKL-1) | Potency (MKL-2) | Potency (UISO) | Potency (WaGa)

N#CC1(c2ccc(F)cc2)CCC(=O)CC1
inactive: outcome (NIH3T3 [1]) | outcome (HACAT) | Potency (MCC-13) | Potency (MCC-26) | Potency (MKL-1) | Potency (MKL-2) | outcome (NIH3T3 [2]) | Potency (UISO) | Potency (WaGa)

CCCC(=O)OCOC(=O)C1=C(C)NC(C)=C(C(=O)OC)C1c1cccc(Cl)c1Cl (stereo not given)
inactive: max response (NIH3T3 [1]) 0.493% | outcome (HACAT) | Potency (MCC-13) | Potency (MCC-26) | Potency (MKL-1) | Potency (MKL-2) | Potency (UISO) | Potency (WaGa)

CO[C@@H]1[C@@H](O[C@@H]2O[C@H](C)[C@@H](O[C@H]3C[C@@](C)(O)[C@@H](O)[C@H](C)O3)[C@H](N(C)C)[C@H]2O)[C@@H](CC=O)C[C@@H](C)[C@@H](O[C@@H]2CC[C@H](N(C)C)[C@@H](C)O2)/C=C/C=C/C[C@@H](C)OC(=O)C[C@H]1OC(C)=O
inactive: max response (NIH3T3 [1]) -2.54% | outcome (HACAT) | Potency (MCC-13) | Potency (MCC-26) | Potency (MKL-1) | Potency (MKL-2) | Potency (UISO)

CC(=O)[C@H]1CC[C@H]2[C@@H]3C=CC4=CC(=O)CC[C@@]4(C)[C@@H]3CC[C@]12C
inactive: max response (NIH3T3 [1]) -20.6% and 1.55% | outcome (HACAT) | Potency (MCC-13) | Potency (MCC-26) | Potency (MKL-1) | Potency (MKL-2) | Potency (UISO) | Potency (WaGa)

O=C(OCCN1CCOCC1)c1cccnc1Nc1cccc(C(F)(F)F)c1
inactive: max response (NIH3T3 [1]) -0.363% | outcome (HACAT) | Potency (MCC-13) | Potency (MCC-26) | Potency (MKL-1) | Potency (MKL-2) | Potency (UISO)

O=C(O)[C@@H](O)[C@H](O)[C@H](O)[C@@H](O)C(=O)O
inactive: max response (NIH3T3 [1]) -2.02% | outcome (HACAT) | Potency (MCC-13) | Potency (MCC-26) | Potency (MKL-1) | Potency (MKL-2) | Potency (UISO) | Potency (WaGa)

CN(C(=O)C(Cl)Cl)c1ccc(OC(=O)c2ccco2)cc1
inactive: max response (NIH3T3 [1]) 1.4% | outcome (HACAT) | Potency (MCC-13) | Potency (MCC-26) | Potency (MKL-1) | Potency (MKL-2) | Potency (UISO) | Potency (WaGa)

CCOC(=O)NNc1nncc2ccccc12
inactive: max response (NIH3T3 [1]) 3.89% | outcome (HACAT) | Potency (MCC-13) | Potency (MCC-26) | Potency (MKL-1) | Potency (MKL-2) | Potency (UISO) | Potency (WaGa)

Cc1cccc(OCC(O)CNC(C)(C)C)c1C (stereo not given)
inactive: max response (NIH3T3 [1]) 0.115% | outcome (HACAT) | Potency (MCC-13) | Potency (MCC-26) | Potency (MKL-1) | Potency (MKL-2) | Potency (UISO) | Potency (WaGa)

CNC(=O)c1c(I)c(NC(C)=O)c(I)c(C(=O)O)c1I
inactive: max response (NIH3T3 [1]) 0.318% | outcome (HACAT) | Potency (MCC-13) | Potency (MCC-26) | Potency (MKL-1) | Potency (MKL-2) | Potency (UISO) | Potency (WaGa)

O=C(COCCOCCOCC(=O)Nc1c(I)cc(I)c(C(=O)O)c1I)Nc1c(I)cc(I)c(C(=O)O)c1I
inactive: max response (NIH3T3 [1]) 4.72% | outcome (HACAT) | Potency (MCC-13) | Potency (MCC-26) | Potency (MKL-1) | Potency (MKL-2) | Potency (UISO) | Potency (WaGa)

Cc1nc(C2CCCCC2)c(-c2ccc(S(N)(=O)=O)c(F)c2)o1
inactive: max response (NIH3T3 [1]) -12.8% | outcome (HACAT) | Potency (MCC-13) | Potency (MCC-26) | Potency (MKL-1) | Potency (MKL-2) | Potency (UISO) | Potency (WaGa)

N=C(N)c1ccc(OCCCOc2ccc(C(=N)N)cc2)cc1
inactive: outcome (NIH3T3 [1]) | outcome (HACAT) | Potency (MCC-13) | Potency (MCC-26) | Potency (MKL-1) | Potency (MKL-2) | outcome (NIH3T3 [2]) | Potency (UISO) | Potency (WaGa)

COc1cc(C=O)ccc1O
inactive: max response (NIH3T3 [1]) -0.279% | outcome (HACAT) | Potency (MCC-13) | Potency (MCC-26) | Potency (MKL-1) | Potency (MKL-2) | Potency (UISO) | Potency (WaGa)

CCN1CCN(C(=O)N[C@@H](C(=O)N[C@@H]2C(=O)N3[C@@H]2SC(C)(C)[C@H]3C(=O)O)c2ccccc2)C(=O)C1=O
inactive: max response (NIH3T3 [1]) 2.03% | outcome (HACAT) | Potency (MCC-13) | Potency (MCC-26) | Potency (MKL-1) | Potency (MKL-2) | Potency (UISO) | Potency (WaGa)

Cc1nc([N+](=O)[O-])cn1-c1ccc([N+](=O)[O-])cc1
inactive: outcome (NIH3T3 [1]) | outcome (HACAT) | Potency (MCC-13) | Potency (MCC-26) | Potency (MKL-1) | Potency (MKL-2) | outcome (NIH3T3 [2]) | Potency (UISO) | Potency (WaGa)

CC(=O)N(CC(O)CO)c1c(I)c(C(=O)NCCO)c(I)c(C(=O)NCC(O)CO)c1I (stereo not given)
inactive: outcome (NIH3T3 [1]) | outcome (HACAT) | Potency (MCC-13) | Potency (MCC-26) | Potency (MKL-1) | Potency (MKL-2) | outcome (NIH3T3 [2]) | Potency (UISO) | Potency (WaGa)

O=C(O)c1[nH]n(-c2ccc(S(=O)(=O)O)cc2)c(=O)c1N=Nc1ccc(S(=O)(=O)O)cc1
inactive: max response (NIH3T3 [1]) -0.37% | outcome (HACAT) | Potency (MCC-13) | Potency (MCC-26) | Potency (MKL-1) | Potency (MKL-2) | Potency (UISO) | Potency (WaGa)

CN1Cc2cc(C(=O)N3CCC(C4CCNCC4)CC3)ccc2N[C@@H](CC(=O)O)C1=O
inactive: max response (NIH3T3 [1]) 1.44% | outcome (HACAT) | Potency (MCC-13) | Potency (MCC-26) | Potency (MKL-1) | Potency (MKL-2) | Potency (UISO) | Potency (WaGa)
